According to PubChem BioAssay AID708 (SRMLSC, 2007):
Among all 65,000 compounds or so, fewer than 10 were called active.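 The calls were made as follows: active = at 10 µM dose, initial 340 nm absorbance at least 2 fold that of control wells; inactive = change under 2 fold.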 Only a sample is shown.

experiment: A340 optical interference by library compounds – biochemical, MLSMR library, data from PS, PMK, MK assays, artefact control, profiling panel (AID 708); settings: compound absorbance at 340 nm, fold over control; at 10 µM; stronger effect = higher value;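 also: initial absorbance extrapolated from kinetic A340 decline of NADH oxidation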

Fold change, inactive:
COc1cc(OC)cc(C(=O)NCCSCc2ccco2)c1 1.02
CC(=O)NC1CC2CCCC(C1)N2CC(=O)Nc1ccccc1 (stereo unspecified) 1
COc1cc2[nH]c(=O)n(CCC(=O)NC3CCN(Cc4ccccc4)CC3)c(=O)c2cc1OC 1.06
COC(=O)c1ccc(/C=N\n2c(C)nnc2C)cc1 1.02
O=C(COc1ccccc1Cl)Nn1cnnc1 1.08
Cc1cc(-n2nc(C)cc2C)n2ncc(-c3ccccc3)c2n1 1.03
CCOC(=O)c1c(CN2CCOCC2)n(-c2ccccc2)c2ccc(O)cc12 0.98
Cc1ccc2nc(S(=O)(=O)O)[nH]c2c1 1.02
CC(=O)c1cc(C#N)c(SCC(=O)C(C)(C)C)nc1C 1.07
CC(=C1C(=O)c2ccccc2C1=O)N1CCN(c2ccccn2)CC1 1.15
CCS(=O)(=O)NCCc1ccc(OC)c(OC)c1 1.02
CCOC(=O)COc1ccc(Cl)cc1C1NC(=O)NC(C)=C1C(C)=O (stereo unspecified) 1.05
COc1ccc(-c2ccc(-c3noc(-c4ccncc4)n3)c(OC)n2)cc1 1.09
CSc1nc(O)c(Cc2ccccc2)c(=O)[nH]1 1
COc1ccccc1N1CCN(C(=O)c2c(-c3c(Cl)cccc3Cl)noc2C)CC1 0.98
Cc1cccc(OCc2nnc(SCC(=O)N3CCN(C(=O)c4ccco4)CC3)n2C)c1C 1.02
COCCn1nnnc1CN1CCC(NC(=O)Nc2cccc(OC)c2)CC1 1
CC(=O)c1c(N2CCOCC2)nc(=S)n(Cc2ccccc2)c1C 1.06
COc1cc(CO)c(C2(CO)CCCC2)cc1OC 1.04
CCOC(=O)C1=C(O)CSC1=Nc1cccc(Cl)c1 1.02
CCOC(=O)c1ccc2[nH]c(C)c(CN3CCN(C)CC3)c(=O)c2c1 1
Cc1nn(-c2ccccc2)c(CC(C)(C)C(=O)O)c1C(=O)O 1.02
COc1ccc2c(c1OC)C(=O)N(c1ncn[nH]1)C2 1.04
CC(C)(C)NC(=O)C(c1ccncc1)N(C(=O)CNC(=O)c1ccco1)c1ccc2c(c1)OCO2 (stereo unspecified) 0.98
COc1ccc(N2C(=O)C3CCCN3C2c2cc(OC)c(OC)cc2OC)cc1 (stereo unspecified) 1.01
O=C1c2ccccc2C(O)N1Cc1ccccc1Cl (stereo unspecified) 1.03
COc1cccc(C(=O)Nc2c3c(nn2-c2cccc(C)c2C)CS(=O)(=O)C3)c1OC 1.01
CCC(=O)N1CCc2cc(S(=O)(=O)NC(C(=O)N3CCc4ccccc4C3)C(C)C)ccc21 (stereo unspecified) 1
CCOc1cc(C(=O)N2CCc3cc(OC)c(OC)cc3C2)ccc1OC(F)F 0.97
O=C(Nc1cnn(Cc2ccc(Cl)cc2)c1)C1CCCC1 1.03
c1cc(-n2cnnn2)ccc1NC1=NCCC1 1.01
O=C(C1CCCO1)N(Cc1ccccc1)c1ccccc1 (stereo unspecified) 1.03
CC(C)OC(=O)C(C#N)c1nc2ccccc2nc1N1CCN(Cc2ccc3c(c2)OCO3)CC1 (stereo unspecified) 1.02
CCN1CCN(C(=O)c2ccccc2N(C)S(=O)(=O)c2ccc(C)cc2)CC1 1.05
COc1c(O)cccc1-c1nnn(CCC(=O)OCC(=O)c2ccccc2)n1 1.01
CS(=O)(=O)N(C(=O)NC(=O)NC1CCS(=O)(=O)C1)C1CCCCC1 (stereo unspecified) 1.04
N#Cc1c(N)n(CCOC(=O)c2ccc(Cl)cc2)c2nc3ccccc3nc12 1.01
CCc1cc(=O)oc2cc(C)cc(OC(C)C(=O)O)c12 (stereo unspecified) 1.04
O=c1[nH]nc(CSCc2ccccc2Cl)[nH]1 1.04
Cn1c(=O)n(C)c2cc(CNc3ccc(N4CCOCC4)c(C(=O)O)c3)ccc21 1
O=C(Cn1c(=O)sc2ccccc21)Nc1ccc2c(c1)OCCO2 1.01
Cc1ccc(S(=O)(=O)NCc2cn3ccsc3n2)c(C)c1 0.97
CCOc1ccc(OCC)c(NC(=O)C(NS(=O)(=O)c2ccc3c(c2)oc(=O)n3C)C(C)C)c1 (stereo unspecified) 0.97
COCC(C)N=CC1=C(O)CC(C)(C)CC1=O (stereo unspecified) 0.95
NC(=O)CSc1c[nH]c2ccccc12 1.01
COc1ccc(NC(C)=O)cc1NC(=O)CN1CCN(c2ccccn2)CC1 0.97
CCN1CCN(c2ncnc3c2oc2nc(C)c4c(c23)CC(C)(C)OC4)CC1 0.99
COc1ccc2nc(NC(=O)c3ccc(Br)s3)sc2c1 1.1
CCOC(=O)c1c(N)c(C#N)nn1-c1ccccc1C(=O)OC 1
Cc1nnc(SCc2cc(=O)[nH]c(N3CCN(Cc4ccccc4)CC3)n2)s1 1.01
O=C(Nc1ccccc1)c1cccnc1Nc1ccccc1 1.1
CCN(Cc1nc2ccccc2c(=O)[nH]1)Cc1cc(=O)oc2cc(C)c(C)cc12 1.01
CC(C)C(=O)Nc1c(C(=O)c2ccc(F)cc2)oc2ccccc12 1.11
Cc1ccc(S(=O)(=O)NCC(=O)N(CC(=O)NC2CCCCC2)Cc2ccco2)cc1 0.98
Cc1ccc(C)c(N2CCN(S(=O)(=O)c3ccc4c(c3)oc(=O)n4C)CC2)c1 0.98
C=CCNc1ncnc2ccc(Br)cc12 1.1
O=C(CSc1nnc(-c2cccs2)n1Cc1ccco1)c1ccc2c(c1)OCO2 1.08
CC(C)(C)NC(=O)Cn1nnc(-c2ccccc2Cl)n1 1.03
ON=C1/C(=N\O)CC2(C/C1=N/O)OCCO2 0.99
COC(=O)CNC(=O)c1ccc2c(c1)S(=O)(=O)c1ccccc1C2=O 1.02
CCOC(=O)c1oc2ccccc2c1NC(=O)c1cccs1 1.02
CC(C)Oc1ccc(C2NC(=O)NC2=O)cc1 (stereo unspecified) 1
O=C(CS(=O)(=O)Cc1ccccc1)Nc1cccnc1 1.08
CCOC(=O)c1c(NC(=O)CCC(=O)NCc2ccco2)sc2c1CCCC2 1.03
CCCc1cc(=O)[nH]c(SCC(=O)OCc2ccccc2)n1 1.02
CCOC(=O)C1=C(C)N=c2s/c(=C\C(=O)OC)c(=O)n2C1c1ccc(OC)cc1 (stereo unspecified) 1.09
CCOC(=O)C1CCCN(Cc2nc(N)nc(Nc3ccc(C)cc3)n2)C1 (stereo unspecified) 1
CN(C)CCNC(=O)C(C(=O)c1ccccc1)n1ccccc1=O (stereo unspecified) 1.03
COCCNC(=S)c1ccc(OC)cc1 1.01
CCOC(=O)CSc1nnc(-c2cccc(Br)c2)o1 1.02
N#Cc1nc(N)nc(N(c2ccccc2)c2ccccc2)n1 1
Cc1ccccc1N1C(=O)C2ON(c3ccccc3)C(c3ccncc3)C2C1=O (stereo unspecified) 0.99
O=C(CCN1C(=O)c2ccccc2C1=O)NCCN1CCOCC1 0.99
COc1ccccc1-c1cc(C(=O)NCCCn2ccnc2)no1 0.99
NC(=O)Cn1c(=O)oc2ccccc21 0.97
O=C(Cn1c(=O)sc2ccccc21)Nc1nc2c(s1)CCCC2 1.03
O=C(Cn1nc(C(F)(F)F)c2c1CCC2)NCc1ccc(F)cc1 1.04
Cc1ccc(Oc2ccc(N)cc2)cc1 1.02
CCOC(=O)N1CCN(C(=O)CSc2nnc(-c3c[nH]c4ccccc34)n2CCOC)CC1 1.06
Cc1ccc(N2CCN(S(=O)(=O)N(C)C)CC2)cc1Cl 1.01
O=S(N1CCCCCC1)C12CC3CC(CC(C3)C1)C2 (stereo unspecified) 0.99
CC(C)OC(=O)CN1C(=O)c2ccccc2C1=O 1.01
CCS(=O)(=O)N1CCC(C(=O)N2CCN(c3ccccc3)CC2)CC1 1.02
CC1(C)CC(=O)c2sc(N)nc2C1 1.11
O=C(NCc1ccco1)c1cnn2c(C(F)(F)F)cc(-c3ccco3)nc12 1.04
CC1CCCN(c2ccc(C(=O)NCCc3ccccc3)cn2)C1 (stereo unspecified) 1.04
O=C(c1ccc2c(c1)C(=O)N(c1ccc(Cl)cc1)C2=O)N1CCN(c2ccccn2)CC1 1
Cc1ccc2c(c1)c1ncn(CCC3=CCCCC3)c(=O)c1n2C 1
CCNc1nc(SCCOc2ccccc2)nc(N(C)C)n1 1.04
CCC(C(=O)NC1CCCC1)N(C(=O)c1snc(C(N)=O)c1N)c1ccc2c(c1)OCCO2 (stereo unspecified) 1.1
COc1ccc(C(=O)N(CCN2CCOCC2)CC(=O)NC2CCCC2)cc1OC 0.98
OCCCN1c2ccccc2Nc2nnc(-c3ccccc3)cc21 1.04
COc1ccccc1-c1cc(C(=O)N2CCCCC2)no1 1.02
Cc1ccc2nc(-c3ccc(SCC(=O)Nc4cc(C)on4)nc3)[nH]c2c1 1.14
CCNS(=O)(=O)c1ccc(NC(=O)Nc2cccc(OC)c2)cc1 1.06
O=C(NC1CCCC1)c1ccc(Br)s1 1.03
CCOC(=O)CSc1nnc(CNC(=O)Cc2ccccc2)n1-c1ccccc1OC 0.99
CCOc1ccc(C(CC(=O)O)NC(=O)COc2ccccc2)cc1 (stereo unspecified) 1.03
CCCC1C(c2ccccc2)C(C#N)(C#N)C2(C#N)CC1(N)NC2=O (stereo unspecified) 1.02
C#CCNc1nc(C(C)C)nc2c1nnn2Cc1ccccc1F 1.04
CN(C)/C=C1\C=C(c2ccccc2)OC1=O 1.21
